PubChem BioAssay (Tox21)
Values joined by “and” are separate entries in the source; they are usually repeats but may differ in a detail not shown here. Identical values can stand only once. Results filed as inconclusive are left out. Entries that show only a call come without a potency. Some compounds were tested as several samples or in several runs, with calls that do not always agree. Active and inactive are the calls of the source. Unless noted, calls follow the shape of the dose curve; as a rule, active = well fitted curve in the direction sought with a large enough effect in the repeat runs; inconclusive = weak or mixed curves; inactive = no such curve, though single readings can be large; an effect the other way counts as inactive or inconclusive.

Columns and labels:
[1] = qHTS assay to identify small molecule antagonists of the glucocorticoid receptor (GR) signaling pathway - cell viability counter screen (AID 720693); also: nearly all actives have a fitted effect of over 55% in size
[2] = qHTS assay for identifying genotoxic compounds that show differential cytotoxicity against isogenic chicken DT40 cell lines with known DNA damage response pathways - wild type cell line (AID 743012); also: nearly all actives have a fitted effect of over 60% in size; also: potency is read from the fitted curve at half-maximal effect
Method in brief: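 CellTiter-Glo luminescence readout of viability in wild type DT40 cells after 40 h compound exposure at 37 C/5% CO2; 300 cells/well; reagent incubated 30 min at room temperature before reading.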

[3] = qHTS assay for identifying genotoxic compounds that show differential cytotoxicity against isogenic chicken DT40 cell lines with known DNA damage response pathways - Rad54/Ku70 mutant cell line (AID 743015); also: nearly all actives have a fitted effect of over 60% in size; also: potency is read from the fitted curve at half-maximal effect
[4] = qHTS assay to identify small molecule antagonists of the androgen receptor (AR) signaling pathway - cell viability counter screen (AID 743033; also: nearly all actives have a fitted effect of over 45% in size)
[5] = qHTS assay to identify small molecule antagonists of the androgen receptor (AR) signaling pathway using the MDA cell line - cell viability counter screen (AID 743041; also: nearly all actives have a fitted effect of over 45% in size)
Method in brief: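 Compound exposure lasted 16 h at 37C in MDA-kb2 AR-luc cells stimulated with R1881. Protease-based CellTiter-Fluor reagent was applied for the final 30 min and fluorescence measured.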

[6] = qHTS assay for identifying genotoxic compounds that show differential cytotoxicity against isogenic chicken DT40 cell lines with known DNA damage response pathways - Rev3 mutant cell line (AID 743014); also: nearly all actives have a fitted effect of over 55% in size; also: potency is read from the fitted curve at half-maximal effect
[7] = target: Androgen receptor (Homo sapiens) (UniProt P10275); assay: qHTS assay to identify small molecule agonists of the androgen receptor (AR) signaling pathway (AID 743036; active = well fitted activation curve with a large enough effect in the signal ratio in the repeat runs, with a control signal flat, not every such curve was filed as active; the % refers to the signal ratio)
Androgen receptor (Homo sapiens), sequence (P10275 whole entry, looked up): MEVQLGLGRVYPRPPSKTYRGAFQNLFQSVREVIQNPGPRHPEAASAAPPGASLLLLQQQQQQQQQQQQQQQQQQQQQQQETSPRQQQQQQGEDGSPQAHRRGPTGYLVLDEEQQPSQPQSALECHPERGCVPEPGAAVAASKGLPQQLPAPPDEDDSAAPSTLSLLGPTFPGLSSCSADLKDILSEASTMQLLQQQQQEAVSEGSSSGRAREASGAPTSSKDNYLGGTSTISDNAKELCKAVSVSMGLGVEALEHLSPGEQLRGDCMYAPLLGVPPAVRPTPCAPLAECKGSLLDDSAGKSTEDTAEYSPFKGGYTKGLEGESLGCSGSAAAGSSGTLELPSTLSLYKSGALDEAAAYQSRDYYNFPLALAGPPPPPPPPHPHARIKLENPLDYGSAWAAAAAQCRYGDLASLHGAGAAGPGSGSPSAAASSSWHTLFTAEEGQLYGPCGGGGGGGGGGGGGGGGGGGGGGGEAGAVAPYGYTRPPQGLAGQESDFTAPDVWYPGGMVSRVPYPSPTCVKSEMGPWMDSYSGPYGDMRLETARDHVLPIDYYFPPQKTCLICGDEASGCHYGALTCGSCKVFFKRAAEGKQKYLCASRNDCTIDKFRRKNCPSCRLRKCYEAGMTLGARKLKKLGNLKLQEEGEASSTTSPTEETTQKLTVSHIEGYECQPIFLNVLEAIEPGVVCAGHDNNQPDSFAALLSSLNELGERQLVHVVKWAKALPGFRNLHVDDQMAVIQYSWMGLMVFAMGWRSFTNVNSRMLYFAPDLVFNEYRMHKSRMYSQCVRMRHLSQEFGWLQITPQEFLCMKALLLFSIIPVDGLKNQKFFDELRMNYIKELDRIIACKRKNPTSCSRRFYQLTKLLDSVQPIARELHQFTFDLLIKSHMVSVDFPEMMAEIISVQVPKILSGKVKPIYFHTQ
Method in brief: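 Beta-lactamase under UAS control, stably integrated in HEK293 GripTite cells, reports receptor activation. After 16 h compound treatment, cells received FRET substrate for 2 h at room temperature before fluorescence reading.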

[8] = target: Androgen receptor (Homo sapiens) (UniProt P10275); assay: qHTS assay to identify small molecule agonists of the androgen receptor (AR) signaling pathway using the MDA cell line (AID 743040; also: nearly all actives have a fitted effect of over 20% in size)
Method in brief: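 Testing was done with the MDA-kb2 AR-luc line, a human breast carcinoma stably transfected with MMTV-luciferase containing AR and GR response elements. Cells were exposed 16 h at 37C before ONE-Glo luminescence detection.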

[9] = target: Androgen receptor (Homo sapiens) (UniProt P10275); assay: qHTS assay to identify small molecule antagonists of the androgen receptor (AR) signaling pathway using the MDA cell line (AID 743042; also: nearly all actives have a fitted effect of over 55% in size)
Method in brief: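 MDA-kb2 breast carcinoma cells carrying MMTV-luciferase (AR/GR responsive) were co-treated with compounds and the agonist R1881 for 16 h at 37C. Inhibition read as ONE-Glo luminescence; CellTiter-Fluor fluorescence measured in parallel for cytotoxicity.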

[10] = target: Androgen receptor (Homo sapiens) (UniProt P10275); assay: qHTS assay to identify small molecule antagonists of the androgen receptor (AR) signaling pathway (AID 743035; active = well fitted inhibition curve with a large enough effect in the signal ratio in the repeat runs, not every such curve was filed as active; the % refers to the signal ratio)
Method in brief: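 AR-bla HEK293 reporter cells; 4 h settle at 37C/5% CO2; compound + R1881 agonist, 16 h at 37C; LiveBLAzer B/G FRET substrate 2 h RT; fluorescence intensity read. qHTS format.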

SMILES | Potency [1] | Potency [2] | Potency [3] | Potency [4] | Potency [5] | Potency [6] | outcome [7] | Potency [8] | Potency [9] | Potency [10]
CCC(CO)(CO)[N+](=O)[O-] | inactive | inactive | inactive | inactive | inactive | – | – | – | – | –
CC1=CC[C@@]23C[C@@H]1C(C)(C)[C@@H]2CC[C@H]3C | inactive | inactive | – | inactive | inactive | inactive | – | – | – | –
CC1=CC[C@@H]2C[C@H]1C2(C)C | inactive | inactive | – | inactive | inactive | – | – | – | – | –
O=C1[C@@H]2[C@H]3CC[C@H](C3)[C@@H]2C(=O)N1CCCCN1CCN(c2ncccn2)CC1 | inactive | inactive | – | inactive | inactive | inactive | – | – | – | –
[Cl][Nd]([Cl])[Cl] | inactive | – | inactive | inactive | – | inactive | – | – | – | –
Nc1ccc(NC(=O)c2ccc(N)cc2)cc1 | inactive | inactive | – | inactive | inactive | inactive | inactive | inactive | inactive | –
O=C(NS(=O)(=O)/C=C/c1ccccc1)c1ccc(F)cc1Cl | inactive | inactive | inactive | inactive | – | – | – | – | – | –
C[C@@H]1[C@H](O)[C@@H](C)/C=C/C=C\C=C\C=C\C=C\C=C\C=C\[C@H](O[C@@H]2O[C@H](C)[C@@H](O)[C@H](N)[C@@H]2O)C[C@@H]2O[C@](O)(C[C@@H](O)C[C@@H](O)[C@H](O)CC[C@@H](O)C[C@@H](O)CC(=O)O[C@H]1C)C[C@H](O)[C@H]2C(=O)O (stereo in doubt) | inactive | – | inactive and 61.1 µM (active) | inactive | – | inactive | – | – | – | –
CCN(CC)c1cccc(O)c1 | inactive | inactive | inactive | inactive | inactive | – | – | inactive | inactive | –
Cc1cccc2sc(N)nc12 | inactive | – | inactive | inactive | – | inactive | – | – | – | –
CCCCCCCC(=O)Oc1c(Br)cc(C#N)cc1Br | inactive | inactive | – | – | inactive | inactive | – | – | – | –
CN1CCCN(C(c2ccccc2)c2ccc(Cl)cc2)CC1 (stereo not drawn) | inactive | 9.44 µM (active) | 18.8 µM (active) | – | inactive | 11.9 µM (active) | – | inactive | inactive | –
CC(C)Cc1ccc(CC(=O)O)cc1 | inactive | – | inactive | inactive | – | inactive | – | – | – | –
CC(=O)OCC(=O)[C@@]1(OC(C)=O)[C@@H](C)C[C@H]2[C@@H]3C[C@H](F)C4=CC(=O)C=C[C@]4(C)[C@@]3(F)[C@@H](O)C[C@@]21C | inactive | 26.6 µM (active) | – | inactive | inactive | 11.9 µM (active) | – | – | – | –
CCCCCCC(O)CCOC(C)=O (stereo not drawn) | inactive | inactive | inactive | inactive | – | – | – | – | – | –
COC(=O)CC(C(C)=O)C(=O)OC (stereo not drawn) | inactive | inactive | inactive | inactive | inactive | – | inactive | inactive | inactive | inactive

SMILES | Potency [1] | Potency [2] | Potency [3] | Potency [4] | Potency [5] | Potency [6] | outcome [7] | Potency [8] | Potency [9] | Potency [10]
CC[C@H]1OC(=O)[C@H](C)[C@@H](O[C@H]2C[C@@](C)(OC)[C@@H](O)[C@H](C)O2)[C@H](C)[C@@H](O[C@@H]2O[C@H](C)C[C@H](N(C)C)[C@H]2O)[C@](C)(O)C[C@@H](C)C(=O)[C@H](C)[C@@H](O)[C@]1(C)O | inactive | – | inactive | inactive | – | inactive | – | – | – | –
O=[N+]([O-])C1(Br)COCOC1 | inactive | 12.2 µM (active) | 21.7 µM (active) | – | inactive | 21.7 µM (active) | – | – | – | –
FC(F)(F)C(F)(F)C(F)(F)C(F)(F)CCI | inactive | inactive | inactive | inactive | inactive | – | – | – | – | –
CC(C)(C)C1(CCc2ccc(Cl)cc2)CO1 (stereo not drawn) | inactive | inactive | – | inactive | inactive | – | – | – | – | –
CC(C)CC(O)CC(C)C | inactive | – | inactive | inactive | – | inactive | – | – | – | –
CCC(CO)(CO)CO | inactive | inactive | – | inactive | inactive | – | inactive | inactive | inactive | inactive
CCCCCCCCCCCCCOS(=O)(=O)O | inactive | inactive | – | – | inactive | – | – | inactive | inactive | inactive
CCC1CCC(CCC(=O)O)C1 (stereo not drawn) | inactive | – | inactive | inactive | – | inactive | – | – | – | –
C[C@@H]1C[C@H]2[C@@H]3CCC4=CC(=O)C=C[C@]4(C)[C@@]3(F)[C@@H](O)C[C@]2(C)[C@@]1(O)C(=O)COP(=O)(O)O | inactive | inactive | inactive | inactive | inactive | – | – | – | – | –
Cc1ccc(N(CC2=NCCN2)c2cccc(O)c2)cc1 | inactive | 23.7 µM (active) | – | inactive | inactive | – | – | – | – | –
CC[C@@H](CO)NCCN[C@@H](CC)CO | inactive | inactive | inactive | inactive | inactive | – | – | – | – | –
O=S(=O)(Cl)c1c(Cl)cccc1Cl | inactive | – | inactive | inactive | inactive | inactive | inactive | inactive | inactive | –
O=C(C(=O)c1ccco1)c1ccco1 | inactive | – | inactive | inactive | inactive | inactive | inactive | inactive | inactive | inactive
CNC1CCCN(c2c(F)cc3c(=O)c(C(=O)O)cn(C4CC4)c3c2OC)C1 (stereo not drawn) | inactive | – | inactive | inactive | inactive | inactive | – | – | – | –
Cc1cn([C@H]2C[C@H](F)[C@@H](CO)O2)c(=O)[nH]c1=O | inactive | – | inactive | inactive | inactive | inactive | inactive | inactive | inactive | inactive
